Compound activity as filed in PubChem.
Rab9 promoter act = activators of Rab9 promoter | hit rate 2.8% among 320,000 | Potency, µM (top dose mostly 9.22 µM), inactives show at the highest dose activation, negative = inhibition, hits mostly activators | Huh7 Rab9 promoter-luciferase reporter, luminescence, 24 h; note: % of control where 0% means no effect; nearly all actives have a fitted effect of over 60% in size
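Huh7 reporter line, Rab9 promoter upstream of luciferase. Compound exposure 24 h at 37 °C in reduced-serum medium with 10% FBS. Read-out: luminescence.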
FLuc modulator = firefly luciferase modulation, counter-screen for miR-21 project; P08659; purified FLuc, Km substrates, luminescence inhibition; Potency, µM (top dose mostly 57.5 µM), without a hit: at the highest dose activity change, negative = inhibition, usual class: inhibitors; hit rate 6.9% among 360,000; AID 588342;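 note: plate controls were vehicle for no effect and reference inhibitor for full effect; nearly all actives have a fitted effect of over 55% in size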
Target sequence (P08659 whole entry, looked up): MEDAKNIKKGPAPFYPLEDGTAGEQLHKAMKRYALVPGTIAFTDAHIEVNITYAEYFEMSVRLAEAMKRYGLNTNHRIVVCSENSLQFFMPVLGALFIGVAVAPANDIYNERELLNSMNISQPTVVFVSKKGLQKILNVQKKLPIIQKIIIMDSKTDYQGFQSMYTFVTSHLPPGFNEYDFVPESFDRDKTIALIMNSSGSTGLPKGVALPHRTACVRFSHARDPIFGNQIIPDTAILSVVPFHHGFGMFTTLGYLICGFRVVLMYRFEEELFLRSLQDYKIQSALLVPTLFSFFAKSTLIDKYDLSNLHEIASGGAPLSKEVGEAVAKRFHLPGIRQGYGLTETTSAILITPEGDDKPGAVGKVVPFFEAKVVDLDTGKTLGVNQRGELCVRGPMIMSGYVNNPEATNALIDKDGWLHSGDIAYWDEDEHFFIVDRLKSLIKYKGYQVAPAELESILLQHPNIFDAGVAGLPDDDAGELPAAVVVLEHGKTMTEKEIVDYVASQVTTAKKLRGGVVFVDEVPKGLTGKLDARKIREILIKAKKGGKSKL
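Biochemical qHTS of compounds, final roughly 60 µM downward over six points, against 10 nM purified firefly luciferase using Km concentrations of substrates (10 uM D-luciferin, 10 uM ATP) in Tris acetate pH 7.5 buffer; luminescence output.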
NPC1 promoter act = NPC1 promoter activation | Huh7 NPC1 promoter luciferase reporter, 24 h | hit rate 2.4% among 320,000 | AID 485313 | Potency, µM (top dose mostly 9.22 µM), for inactives: at the highest dose activation, usual class: activators; note: % of control where 0% means no effect; nearly all actives have a fitted effect of over 60% in size
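Stable NPC1-promoter luciferase Huh7 line; cpd (DMSO) 24 h, 37 °C, 5% CO2; Amplite luciferase reagent 10 min RT; luminescence readout. qHTS format.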
ELG1 genotoxic = induces genotoxicity in HEK293T cells with luciferase-tagged ELG1 | AID 504466 | HEK293T ELG1-luciferase reporter, luminescence, 16 h | hit rate 1.3% among 330,000 | Potency, µM (titrated, usually from 46 µM), for inactives: top-dose activity change, positive = activation, usual class: activators; note: % of control where 0% means no effect; nearly all actives have a fitted effect of over 60% in size
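ELG1-luciferase HEK293T cells, 2,000/well; compound pinned in; 16 hr, 37 °C, 5% CO2; ONE-Glo, 30 min RT; luminescence on CCD imager.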
SMN2 splice enh = increases expression of the SMN2 splice variant; hit rate 2.8% among 210,000; Potency, µM (titrated, usually from 46.1 µM), without a hit: top-dose activity change, positive = activation, most hits filed as activators; HEK293 SMN2-luciferase splicing reporter, luminescence, 30-36 h; note: % of control where 0% means no effect; nearly all actives have a fitted effect of over 55% in size
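HEK293 cells carry an SMN2 minigene-luciferase reporter in which exon 7 inclusion puts luciferase in frame. Cells were seeded at 2000 cells/well, attached for 10-12 hours, then exposed to compounds for 30-36 hours at 37C before ONE-Glo luminescence.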
ELG1 DNA repair = inhibitors of ELG1-dependent DNA repair in HEK293T cells; HEK293T ELG1-luciferase reporter, luminescence, 16 h; DNA damage induced by 5-fluorouridine; Potency, µM (top dose mostly 46.1 µM), inactives show at the top dose activity change, negative = inhibition, actives largely listed as inhibitors; hit rate 2.3% among 330,000; AID 504467; note: % is set by controls: 0 for no effect and ±100 for the full control effect; nearly all actives have a fitted effect of over 55% in size
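Cells (2,000 per well) received 5-fluorouridine plus test compound or DMSO and were incubated 16 hr at 37 °C, 5% CO2. Luciferase activity was read by luminescence 30 min after ONE-Glo addition; signal suppression marked inhibition of damage-induced ELG1 function.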
Numbers without * were called inactive; u = inconclusive; x = no result shown; [ ] = remark or other dose. This is a sample that favours compounds with a hit; in the whole collection about 9.2% have one here. Calls come from the whole dose curve; as a rule, active = well fitted curve in the direction sought with a large enough effect; inconclusive = small, poorly fitted or top-dose-only effect, or another doubt; inactive = no such curve, though single readings can be large; an effect the other way counts as inactive or inconclusive. Potency is the fitted concentration of half-maximal effect.

SMILES | Rab9 promoter act | FLuc modulator | NPC1 promoter act | ELG1 genotoxic | SMN2 splice enh | ELG1 DNA repair
Cc1ccc(SCC(=O)OCC(=O)N2CCN(C(=O)c3ccco3)CC2)c(C)c1 | 11% | 5% | 4% | -4% | x | u
CCC(=O)Nc1cccc(-c2nc3ccc(C)cc3o2)c1 | 4.5µM* | 2.4µM* | 2.8µM* | u | x | u
Cn1nc(C(=O)Nc2nc(-c3ccccn3)cs2)c2ccccc2c1=O | 1% | -4% | -3% | -4% | x | u
CCOC(=O)c1c(-c2ccc(C)s2)csc1NC(=O)c1ccco1 | 5% | 2% | 6% | 2% | -25% | 4%
CCOc1ccc(Nc2nc(Cc3nnc(SCC(N)=O)o3)cs2)cc1 | -1% | 15µM* | -2% | 5% | -13% | 6%
COc1cc(Cl)ccc1OCc1cc(C(=O)N(C)CCc2cnn(C)c2)no1 | u | 12µM* | u | 7%[9.26 µM] | x | u
CC(C)c1ccc(-n2cnn(-c3ncccc3[N+](=O)[O-])c2=O)cc1 | 0.89µM* | 3µM* | 1.1µM* | 2.3µM* | 7.9µM* | u
Cc1ccc(NC(=O)CCCn2nc(C)c3c(C)n(-c4ccccc4)nc3c2=O)c(Cl)c1 | 0% | -1% | 1% | 2% | x | 0%
CCCOc1ccccc1/C=C(\C#N)C(=O)Nc1cccc(C)n1 | -1% | 11µM* | -3% | 5% | x | 1%
O=C(Nc1ccc2c(c1)OCO2)c1cnccn1 | 2.5µM* | u | 3.5µM* | 23% | 11µM* | u
O=C1/C(=C/Nc2cccc([N+](=O)[O-])c2)CCc2ccccc21 | 2.5µM* | 2.7µM* | 2.8µM* | u | 11µM* | u
COc1ccc(OCc2cc(C(=O)N(C)Cc3nccn3C)no2)c2ccccc12 | 0% | 6% | -3% | -5% | x | 1%
O=C(CCS(=O)(=O)c1cccs1)NC1CCCCCC1 | 3.5µM* | 17µM* | 2.8µM* | u | 20% | u
CN(C(=O)c1cc2c(=O)n3ccccc3nc2n1C)c1ccccc1 | x | 2% | x | x | x | x
CCOc1ccc(CN2CCN(CCCc3ccccc3)CC2CCO)cc1 (stereo unspecified) | 0% | -2% | 2% | 1% | x | -29%
O=c1c2ccccc2c(C=Nc2ccccc2O)c(O)n1-c1nccs1 | -4% | -3% | 2% | -7% | x | 16µM*
O=C(O)c1ccc(/C=N/Nc2ccc(Cl)nn2)cc1 | 4% | -19% | 6% | 0% | x | 28%
COc1ccc(S(=O)(=O)N2CCN(c3cc(-c4ccccc4)nc4ncnn34)CC2)cc1 | -5% | 0% | -2% | -13% | -31% | 21µM*
Cc1ccc(N=Nc2c(C)[nH]n(C(N)=S)c2=O)cc1C | 3.5µM* | 3.8µM* | 3.5µM* | u | 10µM* | u
BrC(/C=C\c1ccccc1)=N/Nc1nc(N2CCOCC2)nc(N2CCOCC2)n1 | 0% | -1% | -4% | -1% | -11% | 12µM*
CS/C(=C(/C#N)S(=O)(=O)c1ccc(Cl)cc1)N1CCOCC1 | -10% | -2% | -1% | -4% | x | 0%
CCN(CC(=O)NC1CCS(=O)(=O)C1)S(=O)(=O)c1cc(Br)ccc1Br (stereo unspecified) | -2% | -1% | 0% | 12% | x | 3%
CCc1ccccc1NC(=O)COC(=O)c1c(C)nsc1NC | -32% | -1% | -19% | 0% | x | 0%
CS(=O)(=O)c1cccc(NC(=O)C2CCCN2S(=O)(=O)c2ccc(F)cc2)c1 (stereo unspecified) | 0% | 0% | -1% | 0% | x | 1%
Cc1cccc(NC(=S)NCc2ccccn2)c1 | -7% | 3% | -2% | 1% | 19% | 9%
SMILES | Rab9 promoter act | FLuc modulator | NPC1 promoter act | ELG1 genotoxic | SMN2 splice enh | ELG1 DNA repair
COc1ccc(C(=O)NCC2OCCc3ccccc32)c(O)c1 (stereo unspecified) | u | 21µM* | 28% | u | u | u
CCC(=O)Nc1ccc2oc(-c3cccc(C)c3)nc2c1 | 0.28µM* | 0.54µM* | 0.11µM* | 0.41µM* | 0.5µM* | u
Cc1[nH]ncc1-c1nc2ccccc2[nH]1 | 6% | -18% | 1% | -5% | x | 28%
c1ccc(CNc2ncnc3scc(-c4cccs4)c23)nc1 | -29% | -7% | -12% | -18% | -80% | 8.2µM*
CCc1nc2sccc2c(=O)n1N | 3% | -2% | -6% | -1% | 16% | 2%
CCCNC(=O)c1onc(CSc2nc3ccccc3[nH]2)c1C(=O)NCCC | 1% | 1% | 0% | -1% | x | -12%
COc1ccc(N2CC(NC(=O)C(=O)c3c(C)[nH]c4ccccc34)CC2=O)cc1 (stereo unspecified) | x | 3% | x | x | x | x
Cc1cc([N+](=O)[O-])nn1Cc1ccc(C(=O)N/N=C/c2ccc(N(C)C)cc2)cc1 | -6% | 9.5µM* | -4% | 4% | x | -2%
COC(=O)c1cc(C(=O)N2CCN(c3cccc(C)c3C)CC2)cc([N+](=O)[O-])c1 | -21% | 2% | -32% | -7% | -22% | u
COC(=O)c1ccc(COc2ccccc2/C=C(\C#N)C(=O)Nc2ccc(C)cc2)cc1 | 2.8µM* | 8.5µM* | u | 21µM* | -41% | u
CCCn1c(SC(C)C(=O)N2CCOCC2)nc2ccc(Br)cc2c1=O (stereo unspecified) | -3% | -1% | -3% | -13% | x | -4%
Cc1nn(C2CCS(=O)(=O)C2)c(Cl)c1/C=C/C(=O)OCC(=O)Nc1ccc2c(c1)OCO2 (stereo unspecified) | 0% | 5% | -2% | -8% | -10% | -9%
C=CCn1c(N)c(C(=O)NCC2CCCO2)c2nc3ccccc3nc21 (stereo unspecified) | -4% | -3% | 0% | -7% | x | 10µM*
CC(=O)N1NC(=Nc2ccccc2)SC1(C)C | -27% | -18% | -6% | -5% | x | -6%
CCn1nnnc1SCC(=O)N1N=C(c2cccs2)CC1c1cccs1 (stereo unspecified) | 5% | -20% | 0% | 4% | x | 0%
Oc1csc(Cc2nc(-c3ccc4ccccc4c3)cs2)n1 | 2.8µM* | u | u | u | u | u
Cc1sc(NC(=O)C2CCCCC2)c(C#N)c1-c1ccccc1 | 4µM* | 6.7µM* | u | u | u | u
Cc1ccc(-c2nnc(-c3cccs3)o2)cc1 | 1.6µM* | 6.7µM* | 3.5µM* | 5.2µM* | 13µM* | u
Cc1ccccc1OCC(=O)OC(C)C(=O)NC1CCCC1 (stereo unspecified) | 2% | 0% | 5% | -1% | x | 9%
O=c1c(-c2cccc(F)c2)nc2cncnc2n1C1CC1 | x | x | x | x | 6% | x
CC(C)n1cnc2cc(NCc3ccccn3)ccc21 | u | 24µM* | 1.8µM* | u | 18µM* | u
